# Test results from PubChem BioAssay AID651610 (Broad Institute, 2012).
# Where “and” joins values, the source holds several entries; their conditions need not be identical. Identical values can stand only once. Screen size: about 360,000 compounds; about 3,900 (1.1%) were called active. The sample holds actives, similar compounds and a random draw of the others, so the mix is not that of the screen. A number with no mark means an inactive call.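 The calls were made as follows: active = mean replicate inhibition score of at least 50 and every replicate individually at or above 50; inconclusive = only one of the two criteria met; inactive = mean below 50 and not all replicates reaching 50.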
# Assay: inhibitors of HIV-1 Env-driven cell-cell fusion, primary screen, HeLa-JRFL effector, CEM21 target cells, luciferase (AID 651610);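 also: 0% = plate neutral controls and 100% = maraviroc near 300 nM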
# Settings: hits give high values
compound,measurement,setting,value
O=C(Nc1ccc(-c2ccccc2)cc1)[C@H]1[C@H](CO)[C@H]2Cn3c(cccc3=O)[C@H]2N1CC1CC1,inhibition,at 16.7 µM unless noted,-13.3%
CO[C@H]1CN(C)C(=O)c2ccc(NS(C)(=O)=O)cc2OC[C@@H](C)N(C(=O)c2ccc3c(c2)OCO3)C[C@@H]1C,inhibition,at 16.7 µM unless noted,3.98%
O=C(NCc1ccco1)c1cc2sccc2n1Cc1ccc(F)cc1,inhibition,at 16.7 µM unless noted,20.8% [at 12.3 µM]
CCOC(=O)C(C)Oc1cccc2c(=O)n(CC(=O)NCCc3ccc(OC)c(OC)c3)ccc12 (stereo not drawn),inhibition,at 16.7 µM unless noted,88.4% [at 12.3 µM] (active)
C[C@@H]1CN([C@H](C)CO)C(=O)Cc2cc(NS(=O)(=O)c3cccs3)ccc2O[C@@H]1CN(C)C(=O)Nc1ccc(F)cc1,inhibition,at 16.7 µM unless noted,-7.97%
C[C@@H]1CN([C@H](C)CO)C(=O)c2cc(NC(=O)Nc3cccc4ccccc34)ccc2O[C@@H](C)CCCCO[C@H]1CN(C)S(=O)(=O)c1cccs1,inhibition,at 16.7 µM unless noted,15.1%
CCCCCc1c(Cc2ccccc2)ncn1CCc1ccccc1OC,inhibition,at 16.7 µM unless noted,109% [at 12.3 µM] (active)
CCCCCc1c(-c2ccc(OC)c(OC)c2)ncn1CCc1ccccc1OC,inhibition,at 16.7 µM unless noted,49.2% [at 12.3 µM]
CCCCCc1c(-c2cccc(Br)c2)ncn1CCc1ccccc1OC,inhibition,at 16.7 µM unless noted,11.9% [at 12.3 µM]
O=C(C[C@H]1C[C@H]2c3cc(NC(=O)CC4CC4)ccc3O[C@H]2[C@H](CO)O1)NCc1ccccc1,inhibition,at 16.7 µM unless noted,8.72%
CC(=O)C1=C(C)N(Cc2ccc(Cl)cc2)C(=S)NC1c1ccc(F)cc1 (stereo not drawn),inhibition,at 16.7 µM unless noted,62.3% [at 12.3 µM] (active)
CC(=O)C1=C(C)N(Cc2ccccc2)C(=S)NC1c1cccc(Br)c1 (stereo not drawn),inhibition,at 16.7 µM unless noted,0.027% [at 12.3 µM]
COC(=O)C1=C(C)N(Cc2ccc(F)cc2)C(=S)NC1c1cccc(Cl)c1 (stereo not drawn),inhibition,at 16.7 µM unless noted,34.2% [at 12.3 µM]
C[C@@H]1CCCCO[C@@H](CN(C)S(=O)(=O)c2cccs2)[C@@H](C)CN([C@H](C)CO)C(=O)c2cc(NC(=O)Nc3ccc4c(c3)OCO4)ccc2O1,inhibition,at 16.7 µM unless noted,4.87%
COCC(=O)Nc1ccc2c(c1)C(=O)N(C)C[C@H](OC)[C@@H](C)CN(C(=O)Cc1cccnc1)[C@@H](C)CO2,inhibition,at 16.7 µM unless noted,0.828%
CCc1ccc(N(CC)c2ncnc3nc[nH]c23)cc1,inhibition,at 16.7 µM unless noted,55.5% [at 12.3 µM] (active)
S=c1c2[nH]cnc2ncn1CCSc1ncnc2nc[nH]c12,inhibition,at 16.7 µM unless noted,-6.63% [at 12.3 µM]
CCC(=O)N1[C@H](C(=O)NCc2ccc(F)cc2)[C@@H](CO)[C@@H]2Cn3c(ccc(C4=CCCCC4)c3=O)[C@@H]21,inhibition,at 16.7 µM unless noted,22.3%
C[C@@H]1CCCCO[C@@H](CN(C)Cc2ccncc2)[C@@H](C)CN([C@@H](C)CO)C(=O)c2cc(N(C)C)ccc2O1,inhibition,at 16.7 µM unless noted,12.4%
Brc1ccc2ncnc(NCc3cccnc3)c2c1,inhibition,at 16.7 µM unless noted,43.2% [at 12.3 µM]
C=CCNc1ncnc2ccc(Br)cc12,inhibition,at 12.3 µM,92.8% (active)
same,inhibition,at 16.7 µM,9.63% and 27.5%
O=C(O)CCCCCNc1ncnc2ccc(Br)cc12,inhibition,at 16.7 µM unless noted,26.9% [at 12.3 µM]
CN1CCN(C(=O)C[C@H]2C[C@H]3c4cc(NC(=O)Nc5ccccc5F)ccc4O[C@H]3[C@H](CO)O2)CC1,inhibition,at 16.7 µM unless noted,-13.6%
COc1ccccc1CNC(=O)C[C@@H]1C[C@@H]2c3cc(NC(=O)C4CCOCC4)ccc3O[C@@H]2[C@@H](CO)O1,inhibition,at 16.7 µM unless noted,-2.64%
CCOC(=O)N1CCN(Cc2nc3cc(NC(C)=O)ccc3n2C)CC1,inhibition,at 16.7 µM unless noted,9.8% [at 12.3 µM]
O=C(Nc1ccc(CN2CCOCC2)cc1)c1cc(Cl)ccc1Cl,inhibition,at 16.7 µM unless noted,-16% [at 12.3 µM]
Cn1c(CN2CCOCC2)nc2cc(NC(=O)c3ccc(Cl)cc3)ccc21,inhibition,at 16.7 µM unless noted,66.4% [at 12.3 µM] (active)
CNC[C@@H]1Oc2cc(-c3ccccc3OC)ccc2S(=O)(=O)N([C@@H](C)CO)C[C@H]1C,inhibition,at 16.7 µM unless noted,-40.9%
CCCNC(=O)N(C)C[C@H]1Oc2cc(-c3ccncc3)ccc2S(=O)(=O)N([C@H](C)CO)C[C@H]1C,inhibition,at 16.7 µM unless noted,-10.2%
CC(=O)c1c(C)[nH]c(C(=O)OCC(=O)Nc2cc(S(=O)(=O)N3CCCCC3)ccc2C)c1C,inhibition,at 16.7 µM unless noted,0.591% [at 12.3 µM]
CC(=O)c1c(C)[nH]c(C(=O)OCC(=O)Nc2c(C)cccc2C)c1C,inhibition,at 16.7 µM unless noted,76.4% [at 12.3 µM] (active)
CC(=O)c1c(C)[nH]c(C(=O)OCC(=O)NCCC(C)C)c1C,inhibition,at 16.7 µM unless noted,38.2% [at 12.3 µM]
CO[C@@H]1CN(C)C(=O)c2cc(NS(=O)(=O)c3ccccc3C)ccc2OC[C@@H](C)N(S(C)(=O)=O)C[C@@H]1C,inhibition,at 16.7 µM unless noted,23.9%
C[C@@H]1CN([C@@H](C)CO)C(=O)c2cc(-c3ccccc3F)cnc2O[C@@H]1CN(C)Cc1cccc(F)c1,inhibition,at 16.7 µM unless noted,6.32%
CC1CCCC(C)N1C(=O)CN1CCN(c2nc(-c3ccc(F)cc3)cs2)CC1 (stereo not drawn),inhibition,at 16.7 µM unless noted,57.8% [at 12.3 µM] (active)
O=C(COC(=O)C1CCCO1)Nc1nc(-c2ccc(F)cc2)cs1 (stereo not drawn),inhibition,at 16.7 µM unless noted,-32.6% [at 12.3 µM]
Cc1cccc(C)c1NC(=O)CN1CCN(c2ccc(F)cc2)CC1,inhibition,at 16.7 µM unless noted,-17.6% [at 12.3 µM]
C[C@@H]1CN([C@@H](C)CO)S(=O)(=O)c2ccc(C#Cc3ccccc3F)cc2O[C@H]1CN(C)C(=O)c1ccc2c(c1)OCO2,inhibition,at 16.7 µM unless noted,48.7%
CCC(=O)N(C)C[C@@H]1Oc2cc(C#Cc3cccnc3)ccc2S(=O)(=O)N([C@H](C)CO)C[C@@H]1C,inhibition,at 16.7 µM unless noted,19.7%
COC(=O)COc1cccc2c(=O)n(CC(=O)NCc3ccccc3)ccc12,inhibition,at 16.7 µM unless noted,-188% [at 12.3 µM]
Cc1cccc(-n2c(=O)c3c(C)c(C)sc3n(CC(N)=O)c2=O)c1,inhibition,at 16.7 µM unless noted,16% [at 12.3 µM]
COc1ccc(S(=O)(=O)Nc2ccc3c(c2)C(=O)N([C@@H](C)CO)C[C@H](C)[C@@H](CN(C)C(=O)NC(C)C)OCCCC[C@H](C)O3)cc1,inhibition,at 16.7 µM unless noted,1.4%
COc1ccc(NC(=O)Nc2ccc3c(c2)C(=O)N([C@@H](C)CO)C[C@H](C)[C@H](CN(C)S(=O)(=O)c2ccccc2)OCCCC[C@@H](C)O3)cc1,inhibition,at 16.7 µM unless noted,-1.8%
O=C(COC(=O)c1ncc(Cl)c(Cl)c1Cl)NCc1ccccc1,inhibition,at 16.7 µM unless noted,-4.53% [at 12.3 µM]
O=C(COC(=O)c1ncc(Cl)c(Cl)c1Cl)NCc1cccs1,inhibition,at 16.7 µM unless noted,80.8% [at 12.3 µM] (active)
O=C(NCc1ccco1)c1ccc(Cn2c(=O)c3sccc3n(Cc3ccc(F)cc3)c2=O)cc1,inhibition,at 16.7 µM unless noted,78.1% [at 12.3 µM] (active)
CCOC(=O)C1Cn2c(nc3c(c2=O)C(C)(CC)Cc2ccccc2-3)S1 (stereo not drawn),inhibition,at 16.7 µM unless noted,-68.6% [at 12.3 µM]
CNC(=O)C[C@@H]1CC[C@@H]2[C@H](COc3ccc(NC(=O)c4cccs4)cc3C(=O)N2C)O1,inhibition,at 16.7 µM unless noted,0.696%
CCOC(=O)C(C)Oc1cccc2c(=O)n(CC(=O)N3CCc4ccccc43)ccc12 (stereo not drawn),inhibition,at 16.7 µM unless noted,-10.8% [at 12.3 µM]
C[C@@H]1CN([C@@H](C)CO)C(=O)Cc2cc(NS(=O)(=O)c3ccc(F)cc3)ccc2O[C@@H]1CN(C)S(=O)(=O)c1cccs1,inhibition,at 16.7 µM unless noted,2.26%
C[C@@H]1CN([C@H](C)CO)C(=O)Cc2cc(NC(=O)c3ccncc3)ccc2O[C@H]1CN(C)Cc1ccc(-c2ccccc2)cc1,inhibition,at 16.7 µM unless noted,18.5%
CCOC(=O)C(Cc1ccccc1)NC(=O)CCC(=O)c1ccc(OC)cc1 (stereo not drawn),inhibition,at 16.7 µM unless noted,4.22% [at 12.3 µM]
O=C(Cc1ccc(-n2c(=O)c3sccc3n(Cc3ccc(F)cc3)c2=O)cc1)NCc1ccco1,inhibition,at 16.7 µM unless noted,0.234% [at 12.3 µM]
Cc1ccc(S(=O)(=O)N(C)C[C@@H]2Oc3ccc(NS(=O)(=O)c4cn(C)cn4)cc3C(=O)N([C@@H](C)CO)C[C@H]2C)cc1,inhibition,at 16.7 µM unless noted,-17.6%
Cc1cccc(-n2c(SCC(N)=O)nc3c(c2=O)C2(CCCCC2)Cc2ccccc2-3)c1,inhibition,at 16.7 µM unless noted,87% [at 12.3 µM] (active)
CN1CCN(C(=O)C[C@@H]2C[C@H]3c4cc(NC(=O)NC5CCCC5)ccc4O[C@H]3[C@H](CO)O2)CC1,inhibition,at 16.7 µM unless noted,-16.8%
CCCNC(=O)N1C[C@@H](O)COC[C@@H]2O[C@H](CC(=O)N3CCN(C)CC3)CC[C@H]21,inhibition,at 16.7 µM unless noted,-4.93%
O=C(COC(=O)c1ccc(Cl)nc1)NCc1cccs1,inhibition,at 16.7 µM unless noted,13.8% [at 12.3 µM]
CC(=O)N[C@H]1CC[C@H](CCNC(=O)C2CC2)O[C@H]1CO,inhibition,at 16.7 µM unless noted,-15.4%
CN1C(=O)c2cc(NC(=O)c3cnccn3)ccc2OC[C@@H]2O[C@H](CC(=O)O)CC[C@@H]21,inhibition,at 16.7 µM unless noted,-25.8%
CCOC(=O)C(Cc1ccc(N)cc1)N1C(=O)c2ccccc2C1=O (stereo not drawn),inhibition,at 16.7 µM unless noted,6.82% [at 12.3 µM]
CO[C@H]1CN(C)C(=O)c2cc(NS(=O)(=O)c3ccccc3)ccc2OC[C@H](C)N(C)C[C@@H]1C,inhibition,at 16.7 µM unless noted,5.07%
O=C(N[C@@H]1CC[C@H](CCn2cc(-c3ccccn3)nn2)O[C@@H]1CO)c1ccccc1,inhibition,at 16.7 µM unless noted,12.1%
CNC[C@H]1Oc2cc(-c3cccnc3)ccc2S(=O)(=O)N([C@@H](C)CO)C[C@H]1C,inhibition,at 16.7 µM unless noted,-16.2%
O=C(CN1CCOCC1)NCC[C@H]1CC[C@@H](NC(=O)Nc2ccc(Cl)cc2)[C@@H](CO)O1,inhibition,at 16.7 µM unless noted,2.67%
O=C(C[C@@H]1CC[C@@H]2[C@H](COC[C@H](O)CN2Cc2ccc(F)cc2)O1)NCc1ccncn1,inhibition,at 16.7 µM unless noted,-13.2%
CCOC(=O)C1=C(c2ccc(OC)cc2)C(=O)c2ccccc2C1=O,inhibition,at 16.7 µM unless noted,74.3% [at 12.3 µM] (active)
